These results are taken from PubChem BioAssay AID686971 (National Center for Advancing Translational Sciences (NCATS), 2013).

SMILES strings stand for the structures. Out of some 360,000 compounds screened, about 7,500 (2.1%) were called active. Where a call stands in place of a potency, no number is given. Another 8% or so got no clear call; they are omitted. The call rests on the fitted dose curve; in most records, active means well fitted cell-killing curve with a large enough effect; inconclusive means small, poorly fitted or top-dose-only effect, or effect the other way, or another doubt; inactive means no such curve, though single readings can be large or run the other way. This excerpt belongs to a sample that is enriched for actives.
Potency means the concentration at half of the fitted maximal effect.

This test in a line: qHTS for induction of synthetic lethality in tumor cells producing 2HG: qHTS for the HT-1080-IDH1KD cell line. Conditions: HT-1080 IDH1 knockdown viability, ATP luminescence, 48 h; series mostly up to 46.1 µM. From the text: Unbiased genomic sequencing for 22 glioma genomes found recurrent mutation of IDH1 on chromosome 2q33, a gene encoding the cytosolic isoform of IIDH1 associated with the tri-carboxylic acid cycle (TCA) that catalyzes the oxidative decarboxylation of isocitrate, yielding alpha-ketoglutarate and CO2 via NADP+ to NADPH conversion. Subsequent studies confirmed the recurrent IDH mutations in up to 70% of secondary gliomas and in 10% of AML cases. In addition, the somatic mutation of cancer-associated IDH1 is a point mutation resulting in various amino-acid substituents at Arginine132 (IDH1 R132), a key residue found in the enzyme's active site that when mutated, results in the loss-of-function in metabolizing isocitrate but confers a gain-of-function to produce the oncometabolite 2-hydroxyglutarate (2HG). This in effect defines IDH1 as an oncogene and provides an extraordinary opportunity to discover chemical probes against mutant IDH1 that may translate into much needed new therapies for glioma and AML patients.
This assay aims to perform a synthetic-lethal screen for chemical probes specific for 2HG-producing tumor cells using matched paired cell lines (1) HT-1080-NT fibrosarcoma cell line that overproduces 2HG and (2) HT-1080-IDH1KD cell line which has IDH1 expression knocked-down. Desirable compounds are toxic to the NT fibrosarcoma cell line but not to the IDH1KD cell line. The data in this AID corresponds to the results of the qHTS against the HT-1080 IDH1KD cell line.
[1] Dang L, Jin S, Su SM. IDH mutations in glioma and acute myeloid leukemia. Trends of Mol Med. 2010; 16(9): 387-97.
[2] Dang L et al. Cancer-associated IDH1 mutations produce 2-hydroxyglutarate. Nature. 2010; 465(7300):966.
Molecular Libraries Probe Production Centers Network [MLPCN]
NIH Chemical Genomics Center [NCGC]
Assay Submitter (PI): Lenny Dang Ph.D., Agios Pharmaceuticals
Suspensions of trypsinized HT-1080-IDH1KD cells were dispensed into white, tissue culture-treated, solid 1536-well plates at 5uL/well (750 cells/well final concentration) in RPMI medium supplemented with 5% FBS. Plates were incubated at 37 degrees C for 2 hours, after which 23 nL of compounds or DMSO were delivered to each well using a pin tool. Plates were then incubated at 37 degrees C for an additional 48 hours. CellTiter-Glo viability reagent (Promega) was dispensed into wells (2.5uL/well) and incubated at room temperature for 10 minutes. The plates were measured on a PerkinElmer ViewLux plate reader for luminescent signal (clear filter, 1 sec exp.). DMSO-treated control wells and media-only (no cells) control wells were used to normalize %Activity of identified toxic compounds; DMSO-treated wells corresponded to 0%Activity (100% viability), while media-only controls were used to normalize 100%Activity (0% viability). To minimize variability between cell lines, both HT-1080-NT and HT-1080-IDH1KD lines were dispensed and treated with identical compound series in single batches.
Concentration-response curves were fitted to the signals arising from the resulting luminescence. The concentration-effect curves were then classified based on curve quality (r2), response magnitude and degree of measured activity, and compounds were subsequently categorized based on their curve class.
A general note: In qHTS, concentration-response curves come from the screen itself.
As for `COC(=O)[C@]12CCCCC=C1N(Cc1ccccc1)C(=O)[C@H](CC(=O)NCc1ccc(C)o1)C2`, the Potency entry is “inactive”.
As for `O=C(Nc1ccc(F)cc1)Nc1nnc([C@H]2C[C@H](O)[C@@H](CO)O2)s1`, the Potency result was “inactive”.
On to `CCCCCc1c(-c2ccc(OC)c(OC)c2)ncn1CCc1ccccc1OC`, for which the Potency is 10.3 µM (active).
As to `C[C@H](CO)N1C[C@H](C)[C@@H](CN(C)Cc2ccc3c(c2)OCO3)OCc2cnnn2CCCC1=O`, the Potency entry was “inactive”.
For `C1=C(CCNc2ncnc3c2cnn3-c2ccccc2)CCCC1`, the Potency entry was “inactive”.
Take `O=C(COC(=O)c1ccc(S(=O)(=O)N2CCCCCC2)cc1)Nc1ccccc1C(F)(F)F`: the Potency entry is “inactive”.
Turning to `CCCc1nc2ccccc2c(=O)n1NC(=O)c1c(O)c2ccccc2[nH]c1=O`, the Potency is 11.2 µM (active).
Consider `Cc1ccc(S(=O)(=O)Nc2nc(N)n(-c3ccccc3)n2)cc1`, for which the Potency entry is “inactive”.
The result for `COc1ccc(OC)c(C2C3=C(N=c4s/c(=C\c5cccc(O)c5)c(=O)n42)c2ccccc2CC3)c1` (centres undefined) reads 20.6 µM (active); that for `O=C1NC[C@H](CCCCN2C[C@H](Cc3ccc(O)cc3)N(CCc3ccccc3)C(=O)C2=O)N(CCc2ccccc2)C1=O`, “inactive”; that for `O=C(NCCOc1ccccc1Cl)C(=O)Nc1ccccc1`, “inactive”.
For `O=C(Nc1cc(F)ccc1F)c1ccc2c(=O)n3c(nc2c1)CCC3` the value was “inactive”.
For `CC1=CC(C)(C)NC(=S)N1NC(=O)c1ccccc1Cl` the value was “inactive”; for `O=C(Nc1nnc(C2CC2)s1)c1ccccn1`, 5.01 µM (active).
Regarding `CC(=O)NC1=NN(C(C)=O)C(C)(c2ccc(C)cc2)S1` (centres undefined), the Potency result was “inactive”.
The result for `COc1ccc(CN2CCC(C)(Oc3cccc(F)c3)C2)c2ccccc12` (centres undefined) reads “inactive”; that for `O=C(NNC(=O)C1CCCC1)c1ccc(F)cc1`, “inactive”; that for `Cc1[nH]c2ccccc2c1C(=O)C(=O)NCc1nnnn1-c1cccc(F)c1`, “inactive”.
For `Oc1ccc(N=Nc2nccs2)c(O)c1` the value was 4.11 µM (active); for `CCn1c(SCC(=O)Nc2ccc3c(c2)OCCO3)nnc1-c1ccncc1`, “inactive”.
Take `O=C1c2ccccc2C(c2nc3ccccc3[nH]2)N1c1ccccc1` (centres undefined): the Potency entry is “inactive”.
For `COc1cccc(/C=N\NC(=O)C2=NNC(=O)C2C)c1O` (centres undefined) the value was 25.9 µM (active); for `N#C/C=C(/c1ccc(F)cc1)N1CCOCC1`, “inactive”.
For `Cc1cc2nc(-c3ccc(F)cc3)c(Cc3ccsc3)n2c(C)c1Br`, the Potency entry is “inactive”.
With `CC(C)(C)CC(=O)Nc1nc(C(N)Cc2ccc(C(F)(F)F)cc2)cs1` (centres undefined), the Potency is 18.4 µM (active).
The result for `COc1ccc(-n2cc(CN(C)Cc3n[nH]c(=O)[nH]3)c(-c3cccc(F)c3)n2)cc1` reads “inactive”; that for `O=C(Nc1ccc(Cl)cc1)c1csc([C@@H]2O[C@H](CO)[C@H](O)[C@H](O)[C@H]2O)n1`, “inactive”.
On to `COc1ccc(OC)c(C(O)c2ncc(-c3cccc(C(F)(F)F)c3)[nH]2)c1` (centres undefined), for which the Potency result was “inactive”.
For `OC(COc1ccc(Br)cc1)CN1CCCC1` (centres undefined), the Potency result is “inactive”.
For `CCCNC(=O)c1cc(C2CCCCN2C(=O)OC)on1` (centres undefined) the value was “inactive”; for `Cc1ccccc1NC(=O)NCC1CCN(Cc2cccc(Cl)c2)CC1`, “inactive”; for `CCNC(=O)c1cc2c(c(-c3cccc(-c4cncnc4)c3)n1)[C@H](CCO)N(C(C)=O)C2`, “inactive”.
For `Cc1ccc(S(=O)(=O)Nc2nc(C)cc(-n3nc(C)cc3C)n2)cc1` the value was 15.8 µM (active); for `c1cc(-c2ccc3[nH]ccc3c2)n2ccnc2c1`, “inactive”.
The result for `COc1cccc(NC(=O)c2nn(C34CC5CC(CC(C5)C3)C4)cc2[N+](=O)[O-])c1` reads “inactive”; that for `CC(=O)c1ccc(Nc2nc(C(N)c3ccccc3)cs2)cc1` (centres undefined), “inactive”.
For the compound `O=C(CCC(=O)Nc1ccccc1)N/N=C/c1ccccc1F`, the Potency result was “inactive”.
For `CN1OC[C@@H]2CN[C@H](c3ccc(-c4ccccc4)cc3)C[C@@H]21` the value was “inactive”; for `Clc1ccc(-c2cc(-c3ccccn3)on2)c(Cl)c1`, “inactive”.
For `CCCNC(=O)c1cc(C2CCCCN2S(=O)(=O)c2ccc(C#N)cc2)on1` (centres undefined) the value was “inactive”; for `CCCC(=O)Nc1nc2ccc(NC(=O)c3c(F)c(F)c(OC)c(F)c3F)cc2s1`, 0.651 µM (active); for `CC(=O)Nc1ccc(S(=O)(=O)N(C)c2nc3ccccc3nc2Cl)cc1`, “inactive”.
Consider `Clc1ccc(-c2cc(C3CCNCC3)[nH]n2)c(Cl)c1`, for which the Potency was 23.1 µM (active).
As to `O=C(Nc1ccc(Br)cn1)c1ccc([N+](=O)[O-])cc1Cl`, the Potency entry was “inactive”.
With `CC1(C(=O)O)CCN1C(=O)/C=C/c1ccccc1` (centres undefined), the Potency result is “inactive”.
For `CC(=O)NC(Cc1c[nH]c2ccccc12)C(=O)O` (centres undefined) the value was “inactive”.
For `O=C1C(Cl)=C(Oc2ccccc2)C(=O)c2ccccc21` the value was 2.59 µM (active); for `CCOc1ccc(C(CC(=O)O)NC(=O)Cc2ccccc2)cc1OC` (centres undefined), “inactive”; for `CCCCNC(=O)OC1CC2CC1[C@H]1CCCCN1C2=O` (some centres undefined), 25.9 µM (active).
